Screens (PubChem BioAssay)
Many of the other results were omitted from the sample, so hits are more common in it than they were.
Shiga toxin inh = blocks Shiga toxin action in Vero cells | Vero cells, Shiga toxin protein synthesis inhibition reporter | inhibition, % at 38.7 µM | 290,000 tested, 9.2% active | AID 2315; in the data active = inhibition mostly above about 28%, no sharp cut-off; inactive = mostly below about 43%
Lassa entry inh = inhibitors of Lassa virus binding or cell entry; Lassa virus pseudotype entry inhibition, cell reporter; Potency, µM (titrated, usually from 37.9 µM), hits mostly inhibitors; 300,000 tested, 1.2% active; AID 540256; calls by dose curve; tested in HEK293 cells; also: nearly all actives have a fitted effect of over 50% in size
MARV entry inh = Marburg virus entry inhibition; Marburg virus pseudotyped entry inhibition, cell reporter; Potency, µM (highest dose often 37.8 µM), hits mostly inhibitors; 300,000 tested, 1.8% active; AID 540276; calls by dose curve; tested in HEK293 cells
Cycloheximide cs = counter-screen for Shiga toxin inhibitors: cycloheximide protein synthesis inhibition. cell reporter, cycloheximide protein synthesis inhibition counterscreen. max response, %. 300,000 tested, 12% active. AID 2314; in the data active = max response mostly above about 13%, no sharp cut-off; inactive = mostly below about 14%; also: read at 38.3 µM for the half of the compounds with a filed dose
AMA1-RON2 inh = AMA1-RON2 (P. falciparum) interaction inhibition. Potency, µM (top dose mostly 58.2 µM), actives largely listed as inhibitors. AID 720542. AlphaScreen AMA1-biotinylated RON2 peptide binding. 360,000 tested, 0.2% active; active = well fitted inhibition curve with a large enough effect; inconclusive = small, poorly fitted or top-dose-only effect; inactive = no such curve, though single readings can be large or run the other way; also: nearly all actives have a fitted effect of over 45% in size
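AMA1 (3D7) with his tag at 25 nM final met compounds first, then biotinylated RON2 peptide at 25 nM; detection used donor plus acceptor beads, 10 µg/mL apiece, read by AlphaScreen after 30 min at room temperature.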
Hits are given with their value; . = inactive; ? = inconclusive; / = no result given; [ ] = dose if it differs, or a comment.

SMILES | Shiga toxin inh | Lassa entry inh | MARV entry inh | Cycloheximide cs | AMA1-RON2 inh
Nc1nc2ccc(Oc3ccccc3)cc2s1 | 69.6 | ? | ? | 30.4 | .
Cc1ccc(C(=O)Nc2c(-c3ccccc3)nc3ccccn23)cc1 | / | . | . | / | /
O=C(/C=C/c1c(F)cccc1Cl)NCc1ccco1 | 182.0 | . | . | 39.1 | .
O=C(c1cccc([N+](=O)[O-])c1)c1ccccn1 | . | / | / | . | .
CCNC(=O)NC1(C(=O)Nc2ccc3c(c2)CCC3)CCCCC1 | . | . | . | . | .
C=C(C)[C@@H]1CC=C(CN2CCN(Cc3ccccc3)CC2)CC1 | . | ? | 10µM | . | .
CCOC(=O)c1c(NC(=O)c2ccco2)sc(C(=O)N2CCCC2)c1C | . | . | . | . | .
COc1ccc(C(=O)NCCSc2ccccc2)cc1 | 21 | ? | ? | 46 | .
CCOc1ccccc1NC(=O)C1CCCN1C(=O)c1cccs1 (centres undefined) | / | / | / | / | .
COc1ccc(-c2nc(CSCC(=O)NCc3ccccc3Cl)c(C)o2)cc1OC | / | . | . | / | /
O=C(COc1ccc(Cl)cc1Cl)NCc1ccco1 | 125.5 | ? | . | 28.7 | .
CCOc1ccc(N2C(=O)c3ccccc3C2O)cc1 (centres undefined) | 64 | / | / | . | .
O=C(COC(=O)C1=COCCO1)Nc1ccc(OC(F)F)cc1 | 53.4 | / | . | 38.0 | .
CC(=O)c1ccc(N2CCN(C(=O)C3CCC3)CC2)cc1 | . | . | . | 14 | .
Cc1cc(=O)oc2cc(NC(=O)c3cc4ccccc4o3)ccc12 | . | / | . | . | /
COc1ccc(-c2cc(C(=O)N3CCC4(CC3)OCCO4)c3ccccc3n2)cc1 | . | / | / | 25 | .
Cc1ccc(/C=C/C(=O)c2c(C)cc(C)[nH]c2=O)cc1 | . | ? | 23µM | . | .
O=C(NCc1ccc2c(c1)CCN2C(=O)c1ccccc1)c1ccco1 | / | . | / | / | /
Cc1cccc(-c2nc(SCc3cc(=O)c4c(C)cc(C)cc4[nH]3)n[nH]2)c1 | / | . | / | / | /
COc1ccc(C(=O)Nc2ccc(SC(F)F)cc2)cc1 | 97.8 | . | ? | 49.1 | .
O=S(=O)(Nc1cccc(-c2nc3cccnc3s2)c1)c1ccc2c(c1)OCCO2 | . | / | / | . | .
CCOC(=O)C1(CCOC)CCN(Cc2nc(C(C)C)cs2)CC1 | 68.3 | . | ? | 29.5 | .
CC(C)c1ccc(OCc2nc(-c3ccccn3)no2)c(Br)c1 | 67 | ? | ? | 46 | .
COc1ccc(Nc2nc(N)nc(CSc3nnc(N)s3)n2)cc1 | . | . | . | 26.4 | .
CCc1ccc(Nc2nc(N)nc(CSc3nc4ccccc4s3)n2)cc1 | 49.1 | . | . | . | .
SMILES | Shiga toxin inh | Lassa entry inh | MARV entry inh | Cycloheximide cs | AMA1-RON2 inh
CCOC(=O)c1ccc(N2C(=O)c3n[nH]c(-c4cccs4)c3C2c2ccc(C(C)(C)C)cc2)cc1 (centres undefined) | / | . | . | / | /
Cc1cc2oc(C(=O)Nc3ccc(S(=O)(=O)Nc4ncccn4)cc3)cc(=O)c2cc1C | / | . | . | / | /
CCN(CC)S(=O)(=O)c1ccc2oc(C(=O)Nc3cc(C)ccc3OC)c(C)c2c1 | / | . | / | / | /
NS(=O)(=O)OCCCCCc1ccccc1 | . | / | / | 14.3 | .
Cn1nc(-c2ccccc2)c(CO)c1Oc1ccc(F)cc1 | . | . | ? | 18 | .
COc1ccc(Cl)cc1NC(=O)CNc1ccccc1CN(C)C1CCCCC1 | . | ? | 2.5µM | . | .
COc1ccc(-c2noc(-c3ccccc3C(=O)NCC3CCCO3)n2)cc1 (centres undefined) | . | ? | . | 19 | .
Cn1c(N/N=C/c2cc3ccccc3nc2Cl)nc2ccccc21 | 78 | ? | ? | . | .
Cc1cc(NC(=O)c2ccc(C(C)(C)C)cc2)no1 | / | ? | ? | / | .
COC(=O)c1cc(C)cc(=O)o1 | . | / | / | . | .
Cc1cccc(NC(=O)c2oc3ccc(S(=O)(=O)N(C)C4CCCCC4)cc3c2C)c1C | / | . | / | / | /
Cc1cc(C(F)(F)F)n2nc(-c3cccs3)cc2n1 | 39 | . | ? | 31 | .
O=C(Nc1ccccc1C(=O)OCC(=O)N1CCc2ccccc2C1)c1ccco1 | 73 | . | . | 42 | .
CCn1cnc2c(Nc3cccc(Cl)c3)nc(N[C@@H]3CCCC[C@@H]3N)nc21 | / | 8.2µM | 12µM | / | /
Cc1nnc(N2CCN(c3ccccc3F)CC2)c2c1nnn2Cc1ccccc1Cl | / | . | ? | / | /
O=C(OCn1ncc(Br)c(Br)c1=O)c1c(F)cccc1F | . | / | . | 17 | /
N#CC(C#N)=CNc1cccnc1 | . | / | / | . | .
CCc1ccc(C(=O)NCc2ccc(Cl)cc2Cl)cc1 | . | . | ? | . | .
CC(=O)c1ccc[n+](CC(=O)NC(C)c2ccccc2)c1 (centres undefined) | . | . | . | . | .
COc1ccc(OCCNC(=O)c2ccc(C)cc2)cc1 | 56 | . | ? | 29 | .
O=C(Nc1ccc2nc(C3CC3)n(Cc3ccccc3)c(=O)c2c1)C1CC1 | 31 | / | / | 23 | .
c1ccc(N=NN2CCOCC2)cc1 | / | / | / | / | .
O=C(COc1ccccc1[N+](=O)[O-])N1CCC(c2nc3ccccc3o2)CC1 | / | . | . | / | /
C/C(CC(=O)NCc1ccco1)=N\NC(=O)COc1ccc(Cl)cc1Cl | . | . | ? | . | .
Cc1ccccc1NS(=O)(=O)c1cc(C(=O)NCCC2=CCCCC2)ccc1C | . | ? | . | . | .
SMILES | Shiga toxin inh | Lassa entry inh | MARV entry inh | Cycloheximide cs | AMA1-RON2 inh
CCCCCNC(=O)C1CC(=O)OC12CCCCC2 (centres undefined) | . | . | ? | . | .
COc1ccc(Nc2oc(-c3ccc(COc4cccc(C)c4)o3)nc2C#N)cc1 | / | . | . | / | /
C[C@H]1CC[C@H]2C(=O)NC[C@H](O)CN2[C@H]1c1ccc(Br)cc1 | / | / | . | / | /
CCOC(=O)CCC(=O)NCc1ccc2[nH]c(C)cc2c1 | . | . | . | . | .
CCC(=O)N1CCc2cc(S(=O)(=O)Nc3ccc4c(c3)OCCO4)ccc21 | . | . | 7.9µM | . | .
COc1ccc(-c2coc3cc(OC(=O)N4CCOCC4)ccc3c2=O)cc1 | 31 | ? | . | 26 | .
COc1ccccc1N1CCN(CCCNC(=O)Nc2ccccc2C)CC1 | . | . | . | . | .
Cc1ccc2nc(N3CCN(C(=O)C4CC4)CC3)sc2c1 | / | . | / | / | /
CCCN(c1ccc(C(=O)OC)cc1)S(=O)(=O)c1ccccc1 | . | . | . | . | .
COc1ccc(Cc2nnc(Cl)c3ccccc23)cc1OC | . | / | / | . | .
